Experiment [1] can be described thus: qHTS assay to identify small molecule antagonists of the thyroid receptor (TR) signaling pathway - cell viability counter screen (AID 743064). Further: nearly all actives have a fitted effect of over 50% in size. The method, boiled down: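 Plate GH3.TRE-Luc cells; incubate 4 h at 37 °C; add compound, then T3 to 1 nM final; incubate 23.5 h; add CellTiter-Fluor; incubate 30 min at 37 °C, 5% CO2; read fluorescence.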
A general note: qHTS replaces the single test concentration by a dilution series.

Experiment [2] in a line: qHTS assay to identify small molecule antagonists of the thyroid receptor (TR) signaling pathway (AID 743065). Further: nearly all actives have a fitted effect of over 55% in size. Further: potency means the concentration at half of the fitted maximal effect. The method, boiled down:
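Antagonism measured as loss of luciferase signal in GH3 cells stably carrying a TRE-luciferase reporter, co-treated with compound and T3 (1 nM final) for 23.5 h at 37 C. Viability was read in the same well by CellTiter-Fluor.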

Experiment [3] deals with thyroid hormone receptor (rat, GH3 cells). Description: qHTS assay to identify small molecule agonists of the thyroid receptor (TR) signaling pathway (AID 743066; calls by dose curve).
Experiment [4] in a line: qHTS assay to identify small molecule antagonists of the estrogen receptor alpha (ER-alpha) signaling pathway - cell viability counter screen (AID 743074; calls by dose curve; further: nearly all actives have a fitted effect of over 45% in size).
For experiment [5], the target named is Estrogen receptor (Homo sapiens) (UniProt P03372). Description: qHTS assay to identify small molecule agonists of the estrogen receptor alpha (ER-alpha) signaling pathway (AID 743075; calls by dose curve; further: potency means the concentration at half of the fitted maximal effect).
For experiment [6] the target is unchanged. Nature of the experiment: qHTS assay to identify small molecule agonists of the estrogen receptor alpha (ER-alpha) signaling pathway using the BG1 cell line (AID 743079). Further: nearly all actives have a fitted effect of over 20% in size. Further: potency means the concentration at half of the fitted maximal effect.
Experiment [7] can be described thus: qHTS assay to identify small molecule antagonists of the estrogen receptor alpha (ER-alpha) signaling pathway using the BG1 cell line - cell viability counter screen (AID 743081).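 Further: compound given together with 17beta-estradiol as the ER stimulus; series mostly up to about 70 µM; nearly all actives have a fitted effect of over 45% in size.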
In experiment [8] the target is Aromatase (Homo sapiens) (UniProt P11511). Nature of the experiment: qHTS assay to identify aromatase inhibitors (AID 743083). Further: series mostly up to about 70 µM; nearly all actives have a fitted effect of over 55% in size.
A short description of experiment [9]: qHTS assay to identify aromatase inhibitors - cell viability counter screen (AID 743084).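 Further: cells stimulated with testosterone during compound exposure; nearly all actives have a fitted effect of over 55% in size.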
Experiment [10] addresses Aryl hydrocarbon receptor (Homo sapiens) (UniProt P35869). Nature of the experiment: qHTS assay to identify small molecule that activate the aryl hydrocarbon receptor (AhR) signaling pathway (AID 743085). Further: nearly all actives have a fitted effect of over 15% in size. Further: potency means the concentration at half of the fitted maximal effect.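 On activation: HG2L7.5c1 human HepG2 liver cells with stably integrated DRE-driven firefly reporter; series mostly up to about 70 µM.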 In outline:
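Steps: seed HepG2-AhR-luc cells; allow 5 h at 37C; pin-transfer test compound or vehicle; incubate 24 h at 37C; add viability dye (30 min, 37C) and read fluorescence; add luciferase substrate (30 min, RT) and read luminescence.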

A short description of experiment [11]: qHTS assay to identify small molecule that activate the aryl hydrocarbon receptor (AhR) signaling pathway - cell viability counter screen (AID 743086). Further: series mostly up to about 70 µM; nearly all actives have a fitted effect of over 45% in size. The method, boiled down: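 Cytotoxicity counter screen: CellTiter-Fluor signal (30 min, 37 C) in 4000 HepG2 cells/well carrying the DRE-luciferase reporter, following 24 h compound exposure at 37 C.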
Experiment [12] addresses Peroxisome proliferator-activated receptor gamma (Homo sapiens) (UniProt P37231). Description: qHTS assay to identify small molecule agonists of the peroxisome proliferator-activated receptor gamma (PPARg) signaling pathway (AID 743094; active means well fitted activation curve with a large enough effect in the signal ratio in the repeat runs, not every such curve was filed as active; inconclusive means weak or mixed curves, or effect the other way; inactive means no such curve, though single readings can be large or run the other way; the % refers to the signal ratio). In outline:
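Agonism was assessed in a beta-lactamase reporter system, HEK293H cells with a stably integrated UAS-bla construct under PPARg control; the 17 h treatment at 37C preceded a 1 h room-temperature FRET substrate read.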

Experiment [13] can be described thus: qHTS assay for small molecule agonists of the antioxidant response element (ARE) signaling pathway - cell viability counter screen (AID 743203; calls by dose curve; further: nearly all actives have a fitted effect of over 55% in size). In outline: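 ATP content via CellTiter-Glo luminescence served as the viability measure. Cells: ARE-bla HepG2, 2,000 per well. Exposure: 16 hrs, 37C/5% CO2.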
Experiment [14] is described as follows: qHTS assay for small molecule activators of the heat shock response signaling pathway - cell viability counter screen (AID 743209). Further: nearly all actives have a fitted effect of over 50% in size. The method, boiled down:
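Compounds dissolved in DMSO were added to overnight-plated HSE-bla HeLa cells and left 5 h at 37 C. Cell viability was quantified by luminescence using CellTiter-Glo.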

Experiment [15] can be described thus: qHTS assay for small molecule activators of the heat shock response signaling pathway (AID 743210; active means well fitted activation curve with a large enough effect in the signal ratio in the repeat runs, with a control signal flat, not every such curve was filed as active; inconclusive means weak or mixed curves; the % refers to the signal ratio;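 further: HeLa cells with beta-lactamase reporter driven by heat shock elements; series mostly up to about 63 µM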). The method, boiled down: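 Fluorescence from a cleaved B/G FRET substrate (2.5 h, room temp) reports HSE-driven beta-lactamase in HeLa cells treated 5 h at 37 C with DMSO-dissolved compounds.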
Experiment [16] is described as follows: qHTS assay to identify small molecule agonists of the peroxisome proliferator-activated receptor delta (PPARd) signaling pathway - cell viability counter screen (AID 743211). Further: nearly all actives have a fitted effect of over 55% in size. The method, boiled down:
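Viability of GeneBLAzer PPARd UAS-bla HEK293H cells was assessed after 17 h compound incubation at 37C, using CellTiter-Glo reagent added after the reporter read and luminescence recorded 30 min later.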

Experiment [17] has as its target Peroxisome proliferator-activated receptor delta (Homo sapiens) (UniProt Q03181). Nature of the experiment: qHTS assay to identify small molecule agonists of the peroxisome proliferator-activated receptor delta (PPARd) signaling pathway (AID 743212; calls by dose curve). In outline:
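Steps: seed PPARd-bla HEK293H cells; incubate 5 h, 37 C, 5% CO2; add compounds in DMSO; incubate, 37 C; add LiveBLAzer B/G FRET substrate; hold 2 h at room temperature; measure fluorescence.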

Experiment [18] in a line: qHTS assay to identify small molecule antagonists of the peroxisome proliferator-activated receptor gamma (PPARg) signaling pathway - cell viability counter screen (AID 743194). Further: nearly all actives have a fitted effect of over 55% in size. Conditions: Potency: co-treated with 50 nM rosiglitazone unless noted. In outline:
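Viability was measured as CellTiter-Glo luminescence in GeneBLAzer PPARg UAS-bla HEK293H cells. These cells had been exposed 17 h at 37 C to compounds together with rosiglitazone at 50 nM final, with the beta-lactamase readout taken in the same wells.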

Experiment [19] can be described thus: qHTS assay for small molecule agonists of the antioxidant response element (ARE) signaling pathway (AID 743202; active means well fitted activation curve with a large enough effect in the signal ratio in the repeat runs, not every such curve was filed as active; inconclusive means weak or mixed curves, or effect the other way; inactive means no such curve, though single readings can be large or run the other way; the % refers to the signal ratio; further: potency means the concentration at half of the fitted maximal effect). In outline: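 Beta-lactamase reporter activity, read as fluorescence intensity, reflects ARE/Nrf2 pathway induction in HepG2 cells after 16 h compound exposure at 37 C; substrate loading was 2 h at room temperature.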
Experiment [20] deals with Estrogen receptor (Homo sapiens) (UniProt P03372). Description: qHTS assay to identify small molecule antagonists of the estrogen receptor alpha (ER-alpha) signaling pathway (AID 743069; active means well fitted curve in the direction sought with a large enough effect in the signal ratio in the repeat runs, not every such curve was filed as active; inconclusive means weak or mixed curves, or effect the other way; inactive means no such curve, though single readings can be large or run the other way; the % refers to the signal ratio; further: potency means the concentration at half of the fitted maximal effect). In outline: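 Fluorescence intensity from a beta-lactamase FRET substrate served as the read-out. Cells: HEK293 with stably integrated ER-alpha-UAS-bla reporter. Agonist 17beta-estradiol was co-added with compounds; incubation 18 hr at 37C, substrate 2 hr at room temperature.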

Potency and outcome data for six compounds are collected here from PubChem BioAssay (Tox21).

Values joined by “and” are separate entries in the source; they are usually repeats but may differ in a detail not shown here. Identical values can stand only once. Where a structure was tested more than once in an assay, its records may differ in their call. Active and inactive are the calls of the source. Unless noted, the call rests on the fitted dose curve; in most records, active means well fitted curve in the direction sought with a large enough effect in the repeat runs; inconclusive means weak or mixed curves; inactive means no such curve, though single readings can be large; an effect the other way counts as inactive or inconclusive.

Sequence of Estrogen receptor (Homo sapiens) (P03372 whole entry, looked up): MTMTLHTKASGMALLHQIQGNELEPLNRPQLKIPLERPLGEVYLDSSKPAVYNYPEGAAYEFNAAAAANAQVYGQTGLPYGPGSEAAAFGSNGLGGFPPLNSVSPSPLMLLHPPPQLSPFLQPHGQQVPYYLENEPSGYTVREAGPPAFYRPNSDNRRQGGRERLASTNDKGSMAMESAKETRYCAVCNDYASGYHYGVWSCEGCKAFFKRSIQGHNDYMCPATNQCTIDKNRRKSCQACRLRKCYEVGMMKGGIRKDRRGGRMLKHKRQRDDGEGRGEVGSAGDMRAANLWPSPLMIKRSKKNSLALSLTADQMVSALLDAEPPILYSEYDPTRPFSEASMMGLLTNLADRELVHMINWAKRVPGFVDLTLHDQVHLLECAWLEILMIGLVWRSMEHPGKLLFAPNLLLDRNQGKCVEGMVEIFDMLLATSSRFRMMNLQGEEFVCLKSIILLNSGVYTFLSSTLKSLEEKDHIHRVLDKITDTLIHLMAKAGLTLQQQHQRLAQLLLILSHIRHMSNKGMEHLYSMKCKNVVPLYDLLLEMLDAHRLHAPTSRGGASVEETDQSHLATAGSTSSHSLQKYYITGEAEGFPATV
Sequence of Peroxisome proliferator-activated receptor delta (Homo sapiens) (Q03181 whole entry, looked up): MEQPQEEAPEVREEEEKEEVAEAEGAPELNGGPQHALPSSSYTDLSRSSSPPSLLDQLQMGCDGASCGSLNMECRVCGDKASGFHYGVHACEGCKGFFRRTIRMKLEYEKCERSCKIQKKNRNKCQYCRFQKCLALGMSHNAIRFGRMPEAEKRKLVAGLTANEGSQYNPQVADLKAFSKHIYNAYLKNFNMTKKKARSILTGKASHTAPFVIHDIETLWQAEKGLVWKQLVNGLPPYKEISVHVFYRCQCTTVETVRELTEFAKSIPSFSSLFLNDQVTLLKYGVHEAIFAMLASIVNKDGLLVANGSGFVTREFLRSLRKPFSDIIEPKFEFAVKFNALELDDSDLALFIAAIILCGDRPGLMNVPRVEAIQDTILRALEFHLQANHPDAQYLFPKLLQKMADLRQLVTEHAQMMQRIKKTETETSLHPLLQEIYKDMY
Sequence of Aryl hydrocarbon receptor (Homo sapiens) (P35869 whole entry, looked up): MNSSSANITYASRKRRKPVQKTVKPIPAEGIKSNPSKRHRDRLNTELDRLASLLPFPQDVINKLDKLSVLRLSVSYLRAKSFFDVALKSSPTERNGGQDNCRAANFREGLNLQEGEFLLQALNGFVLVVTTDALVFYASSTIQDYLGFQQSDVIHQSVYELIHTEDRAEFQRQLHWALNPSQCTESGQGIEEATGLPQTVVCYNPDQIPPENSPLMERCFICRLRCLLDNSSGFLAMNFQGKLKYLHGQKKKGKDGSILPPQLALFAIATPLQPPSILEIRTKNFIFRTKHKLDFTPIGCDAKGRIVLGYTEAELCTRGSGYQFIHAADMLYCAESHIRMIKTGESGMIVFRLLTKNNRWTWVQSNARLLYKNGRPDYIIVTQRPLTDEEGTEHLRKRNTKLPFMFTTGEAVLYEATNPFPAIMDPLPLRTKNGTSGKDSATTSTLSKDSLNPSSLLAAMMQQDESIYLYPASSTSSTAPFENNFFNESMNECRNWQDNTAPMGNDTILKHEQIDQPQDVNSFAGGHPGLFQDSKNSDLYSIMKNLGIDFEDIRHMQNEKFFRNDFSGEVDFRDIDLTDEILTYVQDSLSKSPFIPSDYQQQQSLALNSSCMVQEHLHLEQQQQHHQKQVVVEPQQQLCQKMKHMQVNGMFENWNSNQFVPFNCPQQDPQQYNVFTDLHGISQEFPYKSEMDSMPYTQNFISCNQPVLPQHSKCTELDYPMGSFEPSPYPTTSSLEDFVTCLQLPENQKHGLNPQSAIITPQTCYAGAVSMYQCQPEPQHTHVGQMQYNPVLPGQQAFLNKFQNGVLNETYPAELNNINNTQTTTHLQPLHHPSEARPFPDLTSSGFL
Sequence of Aromatase (Homo sapiens) (P11511 whole entry, looked up): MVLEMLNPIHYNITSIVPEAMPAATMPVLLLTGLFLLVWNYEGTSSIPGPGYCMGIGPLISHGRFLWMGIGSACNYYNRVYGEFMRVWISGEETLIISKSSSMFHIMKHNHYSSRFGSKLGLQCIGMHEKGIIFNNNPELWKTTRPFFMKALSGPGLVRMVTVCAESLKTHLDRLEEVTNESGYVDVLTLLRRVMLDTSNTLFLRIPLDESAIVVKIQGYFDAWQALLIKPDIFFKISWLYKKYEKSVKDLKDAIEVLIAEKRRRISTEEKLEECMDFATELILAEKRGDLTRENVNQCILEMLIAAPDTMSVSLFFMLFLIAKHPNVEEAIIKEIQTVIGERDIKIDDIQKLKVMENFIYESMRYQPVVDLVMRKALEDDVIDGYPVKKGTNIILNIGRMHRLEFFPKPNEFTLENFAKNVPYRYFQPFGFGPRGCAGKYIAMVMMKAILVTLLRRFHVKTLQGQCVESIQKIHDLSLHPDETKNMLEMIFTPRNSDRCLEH
Sequence of Peroxisome proliferator-activated receptor gamma (Homo sapiens) (P37231 whole entry, looked up): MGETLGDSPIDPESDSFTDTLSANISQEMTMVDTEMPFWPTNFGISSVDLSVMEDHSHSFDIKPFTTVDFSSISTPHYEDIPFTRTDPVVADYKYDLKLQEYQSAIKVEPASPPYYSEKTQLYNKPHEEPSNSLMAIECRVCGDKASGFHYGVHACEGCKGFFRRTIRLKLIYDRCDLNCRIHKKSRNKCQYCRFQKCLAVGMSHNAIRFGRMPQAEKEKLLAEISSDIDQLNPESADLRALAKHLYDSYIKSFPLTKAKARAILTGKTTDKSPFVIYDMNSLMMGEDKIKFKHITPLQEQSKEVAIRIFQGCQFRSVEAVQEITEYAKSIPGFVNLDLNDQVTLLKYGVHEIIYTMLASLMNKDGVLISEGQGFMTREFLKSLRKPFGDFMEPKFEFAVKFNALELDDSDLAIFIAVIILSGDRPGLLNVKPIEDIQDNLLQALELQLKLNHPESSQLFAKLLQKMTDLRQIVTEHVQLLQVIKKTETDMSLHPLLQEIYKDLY

For the compound `C[C@]12CCC(=O)C=C1CC[C@@H]1[C@@H]2CC[C@]2(C)C(=O)CC[C@@H]12`, the Potency entry in [1], in [3], in [4], in experiment [7], in [8] and in [9] was “inactive” each time. Also, the Potency result in [10], in [11], in [13], in [14] and in experiment [16] was “inactive” throughout. Moreover, the Potency is 60.1 µM (active) in [2]; 27.1 µM [activator] (active) and inactive in [5]; 1.5 µM (active) and 4.25 µM (active) and 4.33 µM (active) in experiment [6]. For the same compound, the compound was classed as inactive in experiment [12], in experiment [15] and in experiment [17].

Turning to `CCCCn1cc[n+](C)c1C`, the Potency result in experiment [1], in experiment [2], in experiment [3], in experiment [4], in [7] and in experiment [8] was “inactive” each time. Also, the Potency result in experiment [9], in experiment [10], in experiment [11], in [18], in [13] and in experiment [14] was “inactive” in each case. In experiment [16], the Potency result was “inactive”. Moreover, the Potency in experiment [19] is 60.8 µM (active) and 54.7 µM (active) and 61.6 µM (active). Moreover, the compound was called inactive in [15].

On to `Nc1ccc(Cl)cc1`, for which the Potency result in experiment [1], in experiment [2], in experiment [3], in experiment [4], in [5] and in [6] was “inactive” in each case. Moreover, the Potency entry in experiment [7], in experiment [8], in experiment [9], in [11], in experiment [19] and in experiment [13] was “inactive” throughout. In addition, the Potency result in experiment [14] and in experiment [16] was “inactive” in each case. The Potency in experiment [20] is 9.95 µM [inconclusive] (active); in experiment [10], 24.3 µM (active) and 30.6 µM (active) and 24.8 µM (active). The call in experiment [12], in experiment [15] and in [17] was inactive.

Regarding `O=C(O)CC(O)(CC(=O)O)C(=O)O`, the Potency result in experiment [1], in [2], in experiment [3], in experiment [4], in [7] and in experiment [8] was “inactive” each time. The Potency result in [9], in experiment [10], in experiment [11], in [19], in [13] and in experiment [14] was “inactive” throughout. The Potency result in experiment [16] is “inactive”. Besides, the outcome in experiment [12], in experiment [15] and in [17] was inactive.

As for `N#CS`, the Potency result in [1], in experiment [2], in [3], in experiment [4], in experiment [7] and in experiment [8] was “inactive” in each case. Moreover, the Potency entry in experiment [9], in experiment [10], in [11], in experiment [19], in experiment [13] and in experiment [14] was “inactive” throughout. Moreover, the Potency result in experiment [16] was “inactive”. In experiment [15], the compound was called inactive.

Turning to `CC(Cl)(Cl)C(=O)O`, the Potency entry in experiment [1], in experiment [2], in experiment [3], in experiment [20], in experiment [4] and in experiment [5] was “inactive” in each case. Further, the Potency entry in [6], in [7], in experiment [8], in [9], in [10] and in experiment [11] was “inactive” each time. The Potency entry in experiment [19], in experiment [13], in experiment [14] and in experiment [16] was “inactive” in each case. The outcome in experiment [12], in [15] and in experiment [17] was inactive.
